Among the data in PubChem BioAssay (NCI) are growth values, retold here.

The panel holds about 83,000 compounds, 20% with a hit somewhere; the sample as a whole holds those more often.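 Cell lines were cultured in 96-well plates, exposed to a single compound concentration, and assessed for percent growth 48 hours later.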 A number with no mark means an inactive call. Calls of active or inactive are those of the source. The calls were made as follows: active = growth percent below 10; inactive = the rest.

The test system of one assay is SK-MEL-28 melanoma. The assay can be described thus: NCI-60 one-dose screen, 48 h (100 = growth as untreated, 0 = no growth, -100 = all killed). As to conditions: 10 µM unless noted.
Regarding `Oc1cccc2ccc(-c3nnc(SCc4ccc(O)c5ncccc45)o3)nc12`, the growth is 35.2%.

In the case of `COC(=O)c1[nH]nc2c1C1(C(=O)N(C)c3ccccc31)C(C#N)=C(N)O2` (configuration not stated), the growth is 105%. Still for that read-out and setting: to `Cc1ccc2sc3c(c2c1)OC(N)=C(C#N)C3c1ccc(Cl)cc1` (configuration not stated) belongs 75.2%. Same read-out and setting: as for `CC1=NC2=NN3C(=NN2C(c2ccccc2)=C1)N=NC(c1ccc(Br)cc1)=C3c1ccc(Br)cc1`, the figure is 105%; as for `Cn1ccnc1C(=O)/C=C/c1ccc(NC(=O)c2c(F)c(F)c(F)c(F)c2F)cc1`, 105%. Same read-out and setting: to `COc1ccc(/C=C/C(=O)c2cc(S(N)(=O)=O)c(OC)cc2OC)cc1` belongs 40.9%; to `N#Cc1cccc(CN2CCC3=C(C2)C(=O)N(Cc2ccc(Cl)cc2)C2=NCCCN23)c1`, 44.8%.

On to `Cc1nn(-c2ccccc2)c2ncnc(N/N=C/c3ccccc3O)c12`, for which the growth was 23.2%. On to `COc1ccc(CCN2C(=O)CSC2=S)cc1`, for which the growth was 93.9%. As for `CC(=O)N1C(=S)NC(=O)C1CC(C)C` (configuration not stated), the growth is 101%. Turning to `Cc1ccc2sc3c(c2c1)OC(N)=C(C#N)C3c1cccc(F)c1` (configuration not stated), the growth was 51.3%. Same read-out and setting: to `COc1cc(-c2nc(SC(C)C)n(C(C)C)c(=O)c2C#N)ccc1OCc1ccccc1` belongs 96.8%. Same read-out and setting: as for `C/C(=N\O)[C@H]1C[C@]23CC[C@]4(C)[C@H](CC[C@@H]5[C@@]6(C)CC/C(=N/O)C(C)(C)[C@@H]6CC[C@]54C)[C@H]2[C@H](C)C1(C)OC3`, the figure is 110%.

With `NS(=O)(=O)c1ccc(-n2cc(-c3cccc(NC(=O)c4ccc(N5CCOCC5)c(C(F)(F)F)c4)c3)nn2)cc1`, the growth is 54.7%. The same measure, in the same setting: to `O=C1/C(=C/C=C/c2ccco2)SC(=S)N1c1ccccc1` belongs 79.9%; to `COc1cc(OC)c(S(N)(=O)=O)cc1C(C)=O`, 107%.

As for `CNC(=O)c1cc(Oc2ccc3nc(NC(=O)c4cc(N5CCOCC5)cc(C(F)(F)F)c4)sc3c2)ccn1`, the growth was 81.1%. Consider `CCCCCc1ccc(S(=O)(=O)Nc2cccc(-c3csc(NC(=O)CCCCCN4CCN(CCO)CC4)n3)c2)cc1`, for which the growth is 71.1%. With `CNC(=O)c1cc(Oc2ccc3nc(NC(=O)c4cccc(OC(F)(F)F)c4)sc3c2)ccn1`, the growth is 85.3%. Same read-out and setting: as for `Cc1cc(C)c(N2C(=O)CC(Nc3ccc(Cl)cc3Cl)C2=O)c(C)c1` (configuration not stated), the figure is 102%. With `Cc1ccc(C(=O)NN2C(=O)/C(=C/C=C/c3ccco3)SC2=S)cc1`, the growth is 94.4%. Same read-out and setting: to `CC/C(=C/c1c(O)cccc1OC)c1ccc2c(OC)cccc2[o+]1` belongs 97.3%. Take `Cc1ccc2c(c1)C(=O)/C(=C/c1cccc(F)c1)S2`: the growth is 101%.

On to `COc1cc(/C=C2\C(=O)Nc3ccccc32)ccc1OCc1ccc(F)cc1`, for which the growth was 110%.

In the case of `N/C(=N\C(N)=N\c1nc2ccccc2s1)c1ccc(C(F)(F)F)cc1`, the growth is 94.8%.

`CN(C)CCNC(=O)c1ccc(-c2nc3ccc4[nH]ncc4c3c3c2COCC3)cc1`: the growth was -6.13% (active). In the case of `O=C(Nc1ccc(N=Cc2c(O)[nH]c3ccccc23)cc1)Nc1nccs1`, the growth was 61.3%. On the same count and under the same terms, to `O=C(Nc1nonc1-c1ccccc1)c1ccc(C(F)(F)F)cc1` belongs 77.5%; to `COc1cccc(C(=O)Nc2cccc(C#Cc3cccc4[nH]nc(N)c34)c2)c1`, 67.7%; to `Cn1ccnc1C(=O)/C=C/c1ccc(NC(=O)c2ccc(F)cc2)cc1`, 90.9%. For the molecule `Nc1nc(-c2cccc([N+](=O)[O-])c2)c(N=Nc2ccccc2)s1`, the growth is 65%. For the molecule `Cc1ccc(N2C(=O)/C(=C/C=C/c3ccco3)SC2=S)cc1`, the growth was 95.8%. With `COc1cc(OC)c(S(N)(=O)=O)cc1C(=O)/C=C/c1ccc(C)cc1`, the growth is 58.7%. Same read-out and setting: to `CN1CCC(n2cc(Nc3ncc4c(=O)n(-c5c(Cl)cccc5Cl)cc(Br)c4n3)cn2)CC1` belongs 63.4%. The same measure, in the same setting: as for `C#CC(=O)N(c1ccc(OC)cc1OC)C(C(=O)NCC(=O)OCC)c1cccs1` (configuration not stated), the figure is 92.4%; as for `COc1ccc(/C=C(/C)c2ccc3ccc(OC)cc3[o+]2)c(O)c1`, 96%; as for `Cc1ccc(-c2nnc(SCc3ccc(O)c4ncccc34)n2-c2ccccc2)cc1`, 23%.

`CCOc1ccccc1NC1=C(Cl)C(=O)c2nc(C)ccc2C1=O`: the growth is 14.6%.

Another assay concerns SK-MEL-2 melanoma. The assay is described as above. The note with it: 10 µM unless noted.
Turning to `Oc1cccc2ccc(-c3nnc(SCc4ccc(O)c5ncccc45)o3)nc12`, the growth is 8.17% (active). As for `COC(=O)c1[nH]nc2c1C1(C(=O)N(C)c3ccccc31)C(C#N)=C(N)O2` (configuration not stated), the growth was 105%. On to `CC1=NC2=NN3C(=NN2C(c2ccccc2)=C1)N=NC(c1ccc(Br)cc1)=C3c1ccc(Br)cc1`, for which the growth is 103%. On the same count and under the same terms, as for `Cn1ccnc1C(=O)/C=C/c1ccc(NC(=O)c2c(F)c(F)c(F)c(F)c2F)cc1`, the figure is 112%; as for `N#Cc1cccc(CN2CCC3=C(C2)C(=O)N(Cc2ccc(Cl)cc2)C2=NCCCN23)c1`, 26.4%; as for `CC(=O)N1C(=S)NC(=O)C1CC(C)C` (configuration not stated), 102%.

In the case of `C/C(=N\O)[C@H]1C[C@]23CC[C@]4(C)[C@H](CC[C@@H]5[C@@]6(C)CC/C(=N/O)C(C)(C)[C@@H]6CC[C@]54C)[C@H]2[C@H](C)C1(C)OC3`, the growth was 110%. Still for that read-out and setting: as for `CCCCCc1ccc(S(=O)(=O)Nc2cccc(-c3csc(NC(=O)CCCCCN4CCN(CCO)CC4)n3)c2)cc1`, the figure is 105%; as for `CC/C(=C/c1c(O)cccc1OC)c1ccc2c(OC)cccc2[o+]1`, 107%.

As to `COc1cc(/C=C2\C(=O)Nc3ccccc32)ccc1OCc1ccc(F)cc1`, the growth was 107%.

As to `CN(C)CCNC(=O)c1ccc(-c2nc3ccc4[nH]ncc4c3c3c2COCC3)cc1`, the growth was -69.7% (active). With `O=C(Nc1ccc(N=Cc2c(O)[nH]c3ccccc23)cc1)Nc1nccs1`, the growth was 62.1%.

`O=C(Nc1nonc1-c1ccccc1)c1ccc(C(F)(F)F)cc1`: the growth was 65.3%. Still for that read-out and setting: to `Cn1ccnc1C(=O)/C=C/c1ccc(NC(=O)c2ccc(F)cc2)cc1` belongs 106%; to `C#CC(=O)N(c1ccc(OC)cc1OC)C(C(=O)NCC(=O)OCC)c1cccs1` (configuration not stated), 95%; to `COc1ccc(/C=C(/C)c2ccc3ccc(OC)cc3[o+]2)c(O)c1`, 94.3%. On the same count and under the same terms, as for `Cc1ccc(-c2cc3nc(C(Cl)Cl)nc(C)n3n2)cc1`, the figure is 110%. Turning to `Cc1ccc(-c2nnc(SCc3ccc(O)c4ncccc34)n2-c2ccccc2)cc1`, the growth is -0.952% (active). On the same count and under the same terms, to `CCOc1ccccc1NC1=C(Cl)C(=O)c2nc(C)ccc2C1=O` belongs -15.7% (active).
